Screening data: PubChem, National Center for Advancing Translational Sciences (NCATS)
Shown are actives, neighbours in structure and some others; about 19% of the full set was active somewhere.
TDP1 cell noCPT: qHTS for Inhibitors of human tyrosyl-DNA phosphodiesterase 1 (TDP1): qHTS in cells in absence of CPT. Potency, µM (series often up to 46.2 µM), for inactives: top-dose activity change, negative = growth inhibition, most hits filed as inhibitors. AID 686978, 2013. DT40 Tdp1-/- hTDP1 cells, no CPT, ATP luminescence, 48 h. 420,000 compounds, 15% hits; note: potency is the fitted concentration of half-maximal effect; nearly all actives have a fitted effect of over 55% in size
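DT40 Tdp1-/-;hTDP1 cells, no CPT (DMSO vehicle only), 400 cells/well; compounds pin-transferred; ≥48 hr, 37 °C; CellTiter-Glo 30 min RT dark, luminescence read.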
TDP1 cell CPT: growth inhibition of DT40 Tdp1-/-;hTDP1 cells with camptothecin (screen for TDP1 inhibitors); AID 686979; 420,000 compounds, 12% hits; chicken DT40 Tdp1-/-;hTDP1 cells + 20 nM CPT, ATP luminescence, 48 h; Potency, µM (highest dose often 46.2 µM), for inactives: at the highest dose activity change, negative = growth inhibition, usual class: inhibitors; note: potency is the fitted concentration of half-maximal effect; nearly all actives have a fitted effect of over 55% in size
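Cell growth measured by CellTiter-Glo luminescence after a minimum 48 h, 37 C compound exposure with 20 nM CPT in Tdp1-knockout DT40 cells stably expressing hTDP1, seeded 400/well; qHTS titration format.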
Giardia kill: kills Giardia lamblia | Giardia lamblia trophozoite viability | 340,000 compounds, 0.15% hits | AID 540267 | activity change, % at 7.66 µM, hits read low; in the data active = activity change below about -80%; inconclusive = between about -30% and that limit;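 note: parasites exposed to compound for two days anaerobically before the ATP read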
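Luminescence from cellular ATP indicates surviving trophozoites (100 cells/well) following 48 hrs anaerobic compound treatment at 37 deg C; signal develops 15-30 min at room temperature.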
ELG1 repair inh: ELG1-dependent DNA repair inhibition | HEK293T ELG1-luciferase reporter, luminescence, 16 h; DNA damage induced by 5-fluorouridine | Potency, µM (highest dose often 46.1 µM), for the others: top-dose activity change, negative = inhibition, actives largely listed as inhibitors | 330,000 compounds, 2.3% hits; note: potency is the fitted concentration of half-maximal effect; nearly all actives have a fitted effect of over 55% in size
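HEK293T cells expressing luciferase-tagged ELG1 (2,000/well) received 5-Fluorouridine plus compound or DMSO for 16 hr at 37 °C. Luciferase was read by ONE-Glo luminescence after 30 min at room temperature.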
IL-1B inflam inh: inflammasome signaling inhibition, IL-1 beta readout; THP-1 LPS/ATP IL-1B secretion, AlphaLISA, 16 h; hits give low values; 360,000 compounds, 4.7% hits; activity change, % at 57.5 µM; in the data active = activity change below about -50%; inconclusive = mostly about -30% to -49%
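Secreted IL-1B measured by AlphaLISA bead assay after 16 h compound exposure of THP-1 cells; compounds (final up to 57.5 uM) added 1 h before LPS (250 ng/mL) and ATP (1.25 mM) stimulation; lower signal means less secretion.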
TDP1 block: inhibitors of human tyrosyl-DNA phosphodiesterase TDP1; Q9NUW8; recombinant TDP1, AlphaScreen DNA substrate cleavage; Potency, µM (doses to about 130 µM), for the others: at the highest dose activity change, negative = inhibition, usual class: inhibitors; 350,000 compounds, 0.28% hits; note: potency is the fitted concentration of half-maximal effect; nearly all actives have a fitted effect of over 40% in size
Target sequence (Q9NUW8 whole entry, looked up): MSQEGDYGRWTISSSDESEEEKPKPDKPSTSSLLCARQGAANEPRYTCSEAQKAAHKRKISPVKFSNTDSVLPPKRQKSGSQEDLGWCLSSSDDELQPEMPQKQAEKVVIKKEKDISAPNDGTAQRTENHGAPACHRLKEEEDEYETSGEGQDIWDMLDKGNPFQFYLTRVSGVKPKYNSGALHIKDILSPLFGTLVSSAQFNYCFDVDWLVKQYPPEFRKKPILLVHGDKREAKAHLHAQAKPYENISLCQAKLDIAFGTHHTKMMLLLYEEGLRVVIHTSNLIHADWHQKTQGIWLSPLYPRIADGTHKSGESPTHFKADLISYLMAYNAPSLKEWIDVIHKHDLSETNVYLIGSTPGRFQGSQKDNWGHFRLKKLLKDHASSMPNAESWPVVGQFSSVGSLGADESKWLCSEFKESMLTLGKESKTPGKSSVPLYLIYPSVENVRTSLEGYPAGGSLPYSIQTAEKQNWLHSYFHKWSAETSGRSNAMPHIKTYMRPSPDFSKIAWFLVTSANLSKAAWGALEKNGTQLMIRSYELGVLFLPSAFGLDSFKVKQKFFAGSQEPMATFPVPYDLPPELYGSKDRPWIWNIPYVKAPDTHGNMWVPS
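Compounds were preincubated with Tdp1 (1 nM final) for 15 min at room temperature before substrate (15 nM final) started a 5 min reaction; beads (10 ug/ml final) were then added for 10 min before AlphaScreen detection.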
Numbers without * were called inactive; [ ] = another dose, or the depositor's remark. Unless noted, calls come from the whole dose curve; as a rule, active = well fitted curve in the direction sought with a large enough effect; inconclusive = small, poorly fitted or top-dose-only effect, or another doubt; inactive = no such curve, though single readings can be large; an effect the other way counts as inactive or inconclusive. % is set by controls: 0 for no effect and ±100 for the full control effect.

What do the screens show for `CCc1ccc(S(=O)(=O)c2nnn3c2nc(Nc2ccc(NC(C)=O)cc2)c2sccc23)cc1`?
TDP1 cell noCPT: inconclusive; TDP1 cell CPT: 23µM*

How did Cc1noc(/C=C/c2ccccc2F)c1S(=O)(=O)N1CCC(C(=O)N2CCN(C)CC2)CC1 do in these assays?
TDP1 cell noCPT: inconclusive; TDP1 cell CPT: inconclusive; Giardia kill: -19; ELG1 repair inh: -11%; IL-1B inflam inh: 0; TDP1 block: 4%

How did CC(C)Nc1nc2c(S(=O)(=O)c3cccc(Cl)c3)nnn2c2ccsc12 do in these assays?
TDP1 cell noCPT: -29%; TDP1 cell CPT: -29%; TDP1 block: 8%

Results for COc1ccc(/C=N/Nc2nncc3ccccc23)c(OC)c1 ?
TDP1 cell noCPT: inconclusive; TDP1 cell CPT: 26µM*; Giardia kill: -27; ELG1 repair inh: inconclusive; IL-1B inflam inh: -16; TDP1 block: 7%

Results for Cc1ccc(-c2nc(CCNC(=O)C(=O)Nc3ccc(F)cc3F)cs2)cc1 ?
TDP1 cell noCPT: inconclusive; TDP1 cell CPT: -25%; TDP1 block: 2%

What do the screens show for `COc1ccc(/C=C/c2c([N+](=O)[O-])c(=O)n(C)c(=O)n2C)cc1OC`?
TDP1 cell noCPT: -13%; TDP1 cell CPT: -1%; Giardia kill: 2; ELG1 repair inh: 12%; IL-1B inflam inh: -4; TDP1 block: 4%

What do the screens show for `COC(=O)c1c(NC(=O)CN2C(=O)NC3(CCc4ccccc4C3)C2=O)sc2c1CCCCC2` (centres undefined)?
TDP1 cell noCPT: 26µM*; TDP1 cell CPT: 21µM*; Giardia kill: -5; ELG1 repair inh: 5%; IL-1B inflam inh: 24; TDP1 block: 3%

How did COc1cccc(CNC(=O)C2CCN(S(=O)(=O)c3c(C)noc3/C=C/c3cccs3)CC2)c1 do in these assays?
TDP1 cell noCPT: 23µM*; TDP1 cell CPT: inconclusive; TDP1 block: -2%

What do the screens show for `O=C(NC(=S)Nc1ccc(CN2CCOCC2)cc1)c1ccc2c(c1)OCCO2`?
TDP1 cell noCPT: 15µM*; TDP1 cell CPT: inconclusive; Giardia kill: 31; ELG1 repair inh: inconclusive; IL-1B inflam inh: inconclusive; TDP1 block: 5%

How did CC(=O)Nc1ccc(Nc2nnc(-c3ccc(O)cc3)c3ccccc23)cc1 do in these assays?
TDP1 cell noCPT: 0%; TDP1 cell CPT: -3%; Giardia kill: 5; ELG1 repair inh: -23%; IL-1B inflam inh: -26

How did CC(C)=CCC[C@](C)(OC1OC(COC2OCC(O)C(O)C2O)C(O)C(O)C1O)C1CC[C@]2(C)C1C(O)CC1[C@@]3(C)CCC(O[C@@H]4O[C@H](CO)C(O)C(O)C4O[C@@H]4OC(CO)C(O)C(O)C4O)C(C)(C)C3CC[C@]12C (some centres undefined) do in these assays?
TDP1 cell noCPT: -16%; TDP1 cell CPT: 25%; Giardia kill: 6; ELG1 repair inh: 14%; IL-1B inflam inh: 16; TDP1 block: 1%

How did O=c1c2c3c(sc2n(Cc2ccccc2F)c(=O)n1-c1ccc(Cl)cc1)CCCC3 do in these assays?
TDP1 cell noCPT: 4%; TDP1 cell CPT: -8%; TDP1 block: 5%

How did CC1(C)Cc2c(c(N3CCOCC3)nc3sc(C(N)=O)c(N)c23)CO1 do in these assays?
TDP1 cell noCPT: inconclusive; TDP1 cell CPT: 9%; Giardia kill: -15; ELG1 repair inh: 5.2µM*; IL-1B inflam inh: -15; TDP1 block: 8%

Results for CCOC(=O)CN(C)Cc1cn(C)nc1-c1ccc(Oc2ccccc2)cc1 ?
TDP1 cell noCPT: 13µM*; TDP1 cell CPT: inconclusive; Giardia kill: -1; ELG1 repair inh: inconclusive; IL-1B inflam inh: 25; TDP1 block: 3%

How did O=C(c1ccco1)N1N=C(c2cccs2)CC1c1cc([N+](=O)[O-])ccc1O (centres undefined) do in these assays?
TDP1 cell noCPT: 3%; TDP1 cell CPT: -3%; Giardia kill: -17; ELG1 repair inh: 4%; IL-1B inflam inh: 0; TDP1 block: 9%

How did COCC1=C2c3ccccc3[C@H](C[N+](=O)[O-])C(C(=O)OC)(C(=O)OC)C[C@@H]2n2c(=O)n(-c3ccccc3)c(=O)n2C1 do in these assays?
TDP1 block: 7%

How did O/N=C1\CC/C(=N\O)c2nn(-c3ccc(Cl)cc3Cl)nc21 do in these assays?
TDP1 cell noCPT: inconclusive; TDP1 cell CPT: 26µM*; Giardia kill: -8; ELG1 repair inh: -5%; IL-1B inflam inh: -51*; TDP1 block: 3%

How did C/C=C/C(=O)[C@@H](C)[C@@H](/C=C/C[Si](C)(C)C)c1ccccc1 do in these assays?
Giardia kill: -19; TDP1 block: 14%

What do the screens show for `C[C@@H]1CC=C[C@H]2[C@H]1C(=O)N(Cc1ccccc1)[C@H]2c1ccc(/C=C/c2ccccc2)cc1F`?
TDP1 cell noCPT: -55%; TDP1 cell CPT: inconclusive; Giardia kill: -27; ELG1 repair inh: -1%; IL-1B inflam inh: -2; TDP1 block: 2%

How did CCOC(=O)c1sc(NC(=O)Nc2cccc(Cl)c2)cc1C do in these assays?
TDP1 cell noCPT: 9.2µM*; TDP1 cell CPT: 10µM*; Giardia kill: -17; ELG1 repair inh: inconclusive; IL-1B inflam inh: -76*; TDP1 block: -4%

What do the screens show for `COc1ccc(S(=O)(=O)N(C)C[C@H]2Oc3ccc(NC(=O)Nc4ccc5c(c4)OCO5)cc3C(=O)N([C@H](C)CO)C[C@@H]2C)cc1`?
TDP1 cell noCPT: inconclusive; TDP1 cell CPT: 21µM*; Giardia kill: 10; ELG1 repair inh: -13%; IL-1B inflam inh: 0; TDP1 block: 2%

How did COc1ccccc1-c1ccc2ncnc(NC3CCNCC3)c2c1 do in these assays?
TDP1 cell noCPT: -29%; TDP1 cell CPT: inconclusive

How did COc1ccc(-c2ccc(NS(=O)(=O)c3ccccc3)cc2)nn1 do in these assays?
TDP1 cell noCPT: 15µM*; TDP1 cell CPT: inconclusive; TDP1 block: -3%

How did CCc1nnc(NC(=O)CSc2nc3c([nH]c4ccccc43)c(=O)n2-c2ccc(F)cc2)s1 do in these assays?
TDP1 cell noCPT: inconclusive; TDP1 cell CPT: -20%; TDP1 block: 1%

What do the screens show for `COc1ccc(Nc2nnc(SCC(=O)NC(=O)Nc3ccc4c(c3)OCCO4)s2)cc1`?
TDP1 cell noCPT: 16µM*; TDP1 cell CPT: inconclusive; Giardia kill: -16; ELG1 repair inh: 0%; IL-1B inflam inh: 71; TDP1 block: -5%
